Several values for one entry are separate records, joined by “and”; a condition that tells them apart may be missing. Equal values may be shown once. Activity calls are given as the source filed them.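 How the source made its calls, unless noted: active means z-score of at least 1.8 in each of two replicates, scored against plate mean and spread of sample wells; inactive means the rest.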

As usually defined, the inhibition is the drop in the measured response relative to a control, in per cent. Usually viability stands for a read-out of living cells in per cent, often relative to untreated cells.

Assay [1] is described as follows: stimulators of insulin release from INS-1E, primary screen, cell-based, 5 mM glucose, NPC library (AID 1117329;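 active means compound raises insulin release from rat beta cells at 5 mM glucose, no numeric limit stated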). The note with it: rat INS-1E insulin secretion, at 10 µM, stronger effect = higher value.
The nature of assay [2]: growth inhibition of GSK3B-pretreated HCT116 cells – cell-based, CellTiter-Glo, 0.2 to 20 µM (AID 1117336;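 active means compounds lowering colon cancer cell viability after pretreatment blocking the GSK3B kinase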). Particulars: HCT116 viability after GSK3B inhibitor, at 20 µM, stronger effect = higher value. A general note: In ATP-based viability assays light output follows the ATP content of the culture.
Assay [3] is described as follows: inhibition of endothelial tube formation, primary screen, imaging, VEGF stimulated, CD31 staining, tube area, NPC library (AID 1117340;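 active means compound that reduces growth-factor-driven endothelial tube area in a mixed cell culture, no cutoff stated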). Particulars: VEGF-stimulated ADSC/ECFC co-culture, at 10 µM, stronger effect = higher value.
Assay [4] in a line: glucagon-like peptide 1 release enhancers, primary assay, NCI-H716 cell line, NPC library (AID 1117341;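 active means compound raises GLP1 secretion from the human gut endocrine cells, with no numeric limit stated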). Particulars: NCI-H716 cells, at 10 µM, stronger effect = higher value.
Assay [5] in a line: HCT116 colon cancer cell growth inhibition, primary screen, CellTiter-Glo luminescence, NPC library (AID 1117342;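 active means compounds that lower survival of HCT116 colon cancer cells in the luminescence readout, no numeric limit stated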). Particulars: at 20 µM (top of the series).
Assay [6] can be described thus: CellTiter-Glo luminescent readout of SW480 viability loss, NPC library primary (AID 1117343;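 active means compounds that lower viability of the colon cancer cells in the luminescence readout, with no numeric limit stated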). The note with it: CellTiter-Glo luminescence; at 20 µM (top of the series) unless noted.
Assay [7] can be described thus: decreased DLD-1 cellular survival, CellTiter-Glo luminescent readout, NPC compound collection, primary HTS (AID 1117346;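 active means compounds that lower survival of DLD-1 colon cancer cells in the luminescence readout, no cutoff given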). The note with it: DLD-1 viability, CellTiter-Glo luminescence; at 20 µM (top of the series).
Assay [8] addresses 6-phosphogluconate dehydrogenase, decarboxylating (Homo sapiens) (UniProt P52209). Nature of the assay: 6PGD enzyme inhibitors, primary screen, biochemical, human, recombinant enzyme, NADPH absorbance (AID 1159550;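 active means at least 20% inhibition of 6-phosphogluconate dehydrogenase activity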). Particulars: recombinant 6PGD, NADPH absorbance 341 nm; at 10 µM; stronger effect = higher value.
Assay [9] in a line: differential killing of epithelial or mesenchymal cells, primary screen, imaging, PC-3E GFP, TEM4-18 mCherry, co-culture (AID 1345086;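 active means compounds killing one labelled cell type while sparing the other, by normalised counts and ratio limits, not self-fluorescent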;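 further: cells exposed to compound for 72 h before imaging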;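 on red/green cell ratio (normalised): normalised mesenchymal count divided by normalised epithelial count so high means epithelial killing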). Particulars: imaging cell counts, at 1 µM.
A short description of assay [10]: survival rescue of mitochondrial mutant cells in low glucose, primary screen, MELAS cybrids, Rieske KO mouse fibroblasts, CellTiter-Glo (AID 1508586;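 active means mean z-score across replicates of 1.96 or higher in either the MELAS or the Rieske mutant cell line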;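 further: z relative to plate mean and SD of compound and empty wells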).
Assay [11] has as its target NAD(+) hydrolase SARM1 (Homo sapiens) (UniProt Q6SZW1). The assay is described as follows: SARM1 TIR NADase inhibitors, cell lysate, NAD-Glo luminescence (AID 1508614;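 active means compound whose remaining NAD level is above about 45 nM, limit read from the data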). The note with it: SAM-TIR HEK293T lysate NADase, at 1 µM, stronger effect = higher value.
The target of assay [12] is Mitogen-activated protein kinase 7 (Homo sapiens) (UniProt Q13164). The assay is described as follows: ERK5 transactivation activators in reporter cells, primary screen, cell-based, HTS (AID 1508626;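 active means luciferase signal above three times the same-plate solvent-only control wells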;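 further: luciferase driven by Gal4-ERK5 fusion binding five Gal4 sites before minimal TATA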). The note with it: HeLa Gal4-ERK5 transactivation, 18 h, at 5 µM, stronger effect = higher value.
A short description of assay [13]: viability rescue of complex I mutant cybrids, primary screen, cell-based, galactose medium, ATP luminescence (AID 1645843).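 Further: positive z means more ATP and so rescue of galactose-driven cybrid death.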 The note with it: complex I mutant cybrid cells, 72 h, stronger effect = higher value.
The nature of assay [14]: liver-stage malaria parasite growth inhibition, primary screen, cell-based, HepG2, luciferase luminescence, HepG2 viability (AID 624349; in the data active means parasite load remaining mostly below about 12%, no sharp cut-off; inactive means mostly above about 10%;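 further: 100% = mean of DMSO negative control wells on the same plate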). The note with it: P. berghei liver stage in HepG2, luciferase luminescence, concentration not given here; parasite load remaining: stronger effect = lower value; viability: measured here: HepG2 viability without parasites.
A short description of assay [15]: sensitizers of A549 cells to miR-34 induction, primary screen, imaging, A549 dox-inducible miR-34, nuclei and caspase counts (AID 1347080;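 active means compounds whose cell count with miR-34 switched on is under 0.7 times the count with it off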). Particulars: A549 miR-34 inducible, Hoechst nuclei count, 48 h.
Assay [16] concerns Hepatitis C virus NS3 helicase. Nature of the assay: HCV NS3 helicase inhibitors, primary screen, biochemical, fluorescence polarization, NIH Clinical Collection (AID 743270; call rule not given here). Particulars: NS3 helicase binding to Cy5-dT15 DNA, stronger effect = higher value, concentration not given here. A general note: Polarisation of emitted light reports the rotation of a fluorescent probe.
Assay [17] can be described thus: modulation of C. elegans fzo-1 (AID 1259413; call rule not given here;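 further: fzo-1 mutant C. elegans worms in liquid wells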). Particulars: C. elegans fzo-1 modulator screen, mean read-out; stronger effect = higher value.
Where [18] appears, read: MELAS cybrid survival, CellTiter-Glo 48 h, stronger effect = higher value.
Where [19] appears, read: Rieske KO mouse fibroblast survival, CellTiter-Glo 72 h.
Setting [20] is: stronger effect = lower value, cell number ratio, induced over uninduced.
[21] abbreviates: measured here: relative caspase fold change +Dox/-Dox.
The mark [22] stands for this setting: measured here: total cells with miR-34 induction, stronger effect = lower value.
[23] abbreviates: measured here: total cells without miR-34 induction.

Mitogen-activated protein kinase 7 (Homo sapiens), sequence (Q13164 whole entry, looked up, the tested form may be a part): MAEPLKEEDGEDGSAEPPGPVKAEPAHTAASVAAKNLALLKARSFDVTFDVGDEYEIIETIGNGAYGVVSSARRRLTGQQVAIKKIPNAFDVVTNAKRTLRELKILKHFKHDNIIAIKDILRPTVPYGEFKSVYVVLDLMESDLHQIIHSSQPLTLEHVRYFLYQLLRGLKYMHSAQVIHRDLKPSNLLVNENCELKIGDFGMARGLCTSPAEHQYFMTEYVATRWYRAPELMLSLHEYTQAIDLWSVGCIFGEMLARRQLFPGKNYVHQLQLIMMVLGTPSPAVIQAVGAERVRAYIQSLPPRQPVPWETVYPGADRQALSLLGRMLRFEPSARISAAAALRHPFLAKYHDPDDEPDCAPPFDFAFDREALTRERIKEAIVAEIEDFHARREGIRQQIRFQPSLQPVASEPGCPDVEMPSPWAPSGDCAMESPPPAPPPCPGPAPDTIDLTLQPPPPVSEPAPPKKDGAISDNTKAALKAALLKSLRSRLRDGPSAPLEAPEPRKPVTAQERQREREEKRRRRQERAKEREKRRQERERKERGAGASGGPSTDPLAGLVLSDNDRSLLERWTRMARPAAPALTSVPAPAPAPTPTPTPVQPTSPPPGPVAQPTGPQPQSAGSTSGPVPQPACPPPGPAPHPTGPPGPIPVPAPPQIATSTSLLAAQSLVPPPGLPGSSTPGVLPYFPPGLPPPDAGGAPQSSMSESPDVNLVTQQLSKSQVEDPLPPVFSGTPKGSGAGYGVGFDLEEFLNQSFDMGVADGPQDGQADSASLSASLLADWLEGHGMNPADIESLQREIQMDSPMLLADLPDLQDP
NAD(+) hydrolase SARM1 (Homo sapiens), sequence (Q6SZW1 whole entry, looked up, the tested form may be a part): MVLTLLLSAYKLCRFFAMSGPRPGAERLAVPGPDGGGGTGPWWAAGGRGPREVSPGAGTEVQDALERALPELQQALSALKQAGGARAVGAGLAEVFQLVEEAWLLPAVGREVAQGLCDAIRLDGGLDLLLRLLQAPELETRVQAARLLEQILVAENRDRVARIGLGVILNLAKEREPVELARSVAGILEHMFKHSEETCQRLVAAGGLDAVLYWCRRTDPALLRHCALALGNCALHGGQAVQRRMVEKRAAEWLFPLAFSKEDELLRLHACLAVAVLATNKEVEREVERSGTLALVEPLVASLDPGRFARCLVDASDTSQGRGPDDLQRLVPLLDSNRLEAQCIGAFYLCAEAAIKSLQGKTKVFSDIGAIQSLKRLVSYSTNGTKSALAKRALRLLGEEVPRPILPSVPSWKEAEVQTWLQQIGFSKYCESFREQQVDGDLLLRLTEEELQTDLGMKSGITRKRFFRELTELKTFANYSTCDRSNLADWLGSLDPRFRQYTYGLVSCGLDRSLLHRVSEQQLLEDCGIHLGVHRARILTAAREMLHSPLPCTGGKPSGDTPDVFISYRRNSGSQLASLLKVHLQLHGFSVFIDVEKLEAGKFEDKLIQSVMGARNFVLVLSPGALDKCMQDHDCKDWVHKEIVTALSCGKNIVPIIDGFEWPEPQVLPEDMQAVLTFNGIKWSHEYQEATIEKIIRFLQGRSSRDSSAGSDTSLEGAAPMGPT
6-phosphogluconate dehydrogenase, decarboxylating (Homo sapiens), sequence (P52209 whole entry, looked up): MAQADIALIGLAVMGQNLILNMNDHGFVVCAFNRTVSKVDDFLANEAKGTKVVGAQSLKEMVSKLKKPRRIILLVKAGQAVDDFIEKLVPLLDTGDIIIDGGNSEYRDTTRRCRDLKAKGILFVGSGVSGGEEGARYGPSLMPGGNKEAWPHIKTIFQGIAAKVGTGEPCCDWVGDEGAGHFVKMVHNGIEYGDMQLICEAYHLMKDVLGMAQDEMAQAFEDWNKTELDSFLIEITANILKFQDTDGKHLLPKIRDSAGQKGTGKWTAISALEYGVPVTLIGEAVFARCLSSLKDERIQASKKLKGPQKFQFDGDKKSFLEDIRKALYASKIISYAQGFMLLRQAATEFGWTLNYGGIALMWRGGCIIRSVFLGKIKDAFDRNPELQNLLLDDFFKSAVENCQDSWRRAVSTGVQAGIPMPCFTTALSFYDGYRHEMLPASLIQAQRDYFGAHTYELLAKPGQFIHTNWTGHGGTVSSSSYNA

In the case of `Cc1ccc(/C(=C\CN2CCCC2)c2ccccn2)cc1`, in [1], the insulin secretion stimulation is 24% (active). Also, in assay [2], the viability decrease is -2.3% (inactive). For the same compound, the tube area decrease in assay [3] was -2.9% (inactive). Besides, in assay [4], the GLP1 secretion stimulation was -2.1% (inactive). For the same compound, the inhibition of viability in assay [5] was -50.9% (inactive). Moreover, the figures for the viability decrease (inhibition) in assay [6] and in [7] were 6.5% (active) and -45.1% (inactive), respectively. The inhibition in assay [8] was 2.89% (inactive). In addition, the red/green cell ratio (normalised) in [9] (actives lie on both sides, counts scaled to control wells, 1 = unselective) is 1.28 (inactive). In addition, the results for the normalised cell number in assay [9] (measured here: epithelial PC-3E GFP cell survival) and in [9] (measured here: mesenchymal TEM4-18 mCherry cell survival) were 0.94 and 1.2, respectively. Also, the z-score was 0.293 (inactive) and -0.295 (inactive) in [10] (setting [18]); 0.187 and -0.783 in assay [10] (setting [19]); -0.245 (inactive) and -0.1 (inactive) and 0.365 (inactive) in [13]. Further, in assay [11], the remaining NAD is 10 nM (inactive). Besides, the luciferase signal in assay [12] was 152 AU (inactive).

Consider `COc1ccc(-c2cc(=O)c3ccc(OC)cc3o2)cc1`, for which, in assay [8], the inhibition is -4.22% (inactive).

With `CC1(C)[C@H](C(=O)O)N2C(=O)C[C@H]2S1(=O)=O`, the parasite load remaining in [14] is 25.7% (inactive). In [14], the viability was determined as 74%. For the same compound, in [1], the insulin secretion stimulation was -1.5% (inactive). Further, the viability decrease in assay [2] was 0.3% (inactive). Moreover, in assay [3], the tube area decrease is -3.3% (inactive). For the same compound, in assay [4], the GLP1 secretion stimulation was -0.3% (inactive). Besides, in assay [5], the inhibition of viability was -13.6% (inactive). For the same compound, the viability decrease (inhibition) was 6.5% (inactive) in [6] and 3.8% (inactive) in assay [7]. Besides, the fold change was 0.988 (inactive) and 0.885 (inactive) and 0.887 (inactive) in [15] (setting [20]); 0.598 and 0.786 and 1.47 in assay [15] (setting [21]). Besides, the cell count in assay [15] (setting [22]) is 7470 and 7970 and 9900; in assay [15] (setting [23]), 7550 and 9000 and 11200. Besides, the remaining NAD in [11] is 10 nM (inactive). Besides, in assay [13], the z-score is 0.33 (inactive).

Consider `C[C@H](C[C@@H](O)[C@@H]1OC1(C)C)[C@@H]1CC[C@]2(C)C3=CC[C@H]4C(C)(C)C(=O)CC[C@]4(C)[C@H]3CC[C@@]12C`, for which the inhibition in assay [8] was -0.309% (inactive).

On to `C=C1CCC(=O)C(C)CCC2C1CC2(C)C` (stereo not drawn), for which the inhibition in [8] was 14.7% (inactive).

As for `CC1(C)C=CC(=O)[C@]2(C)[C@H]3CC[C@@]4(C)[C@H](c5ccoc5)OC(=O)[C@H]5O[C@]54[C@]3(C)C(=O)C[C@@H]12`, the inhibition in [8] was -8.35% (inactive).

Consider `CN1[C@@H]2CC(OC(=O)[C@H](CO)c3ccccc3)C[C@H]1[C@@H]1O[C@@H]12` (stereo partly drawn), for which the parasite load remaining in assay [14] was 98.9% (inactive) and 107% (inactive) and 26.7% (inactive). The viability in assay [14] is 102% and 73.5% and 68.5%. Besides, the figures for the inhibition in assay [16] and in assay [8] were -1.98% (inactive) and 6.42% (inactive), respectively. Further, the insulin secretion stimulation in assay [1] was 0.9% (inactive). In assay [2], the viability decrease was 1% (inactive). The tube area decrease in assay [3] is -4.7% (inactive). Besides, the GLP1 secretion stimulation in [4] was 2.4% (inactive). Besides, the inhibition of viability in assay [5] was -0.5% (inactive). Moreover, the viability decrease (inhibition) in assay [6] is -5.7% (inactive); in assay [7], -0.6% (inactive). Besides, the mean signal in assay [17] is 252 (inactive). Also, the fold change was 0.844 (inactive) and 0.894 (inactive) and 0.852 (inactive) in [15] (setting [20]); 1.08 and 0.602 and 0.997 in [15] (setting [21]). Moreover, the cell count in [15] (setting [22]) was 8470 and 8340 and 9610; in [15] (setting [23]), 10000 and 9330 and 11300. Also, the z-score is -0.375 (inactive) and 0.309 (inactive) in [10] (setting [18]); -0.839 and -0.133 in [10] (setting [19]); -0.01 (inactive) and 0.315 (inactive) in assay [13]. Further, the remaining NAD in assay [11] was 10 nM (inactive). Further, the luciferase signal in assay [12] was 88 AU (inactive).

On to `CC(C)c1c(C(=O)Nc2ccccc2)c(-c2ccccc2)c(-c2ccc(F)cc2)n1CC[C@@H](O)C[C@@H](O)CC(=O)O`, for which, in assay [1], the insulin secretion stimulation is 3.7% (inactive). In addition, in assay [2], the viability decrease is 95.5% (active). The tube area decrease in [3] is 67.8% (active). For the same compound, the GLP1 secretion stimulation in [4] was 5.8% (inactive). Besides, the inhibition of viability in assay [5] is 81.6% (active). In addition, the viability decrease (inhibition) was 96.3% (active) in assay [6] and 68.1% (active) in assay [7]. For the same compound, the inhibition in assay [8] is 17.2% (inactive). In addition, the results for the fold change in assay [15] (setting [20]) and in [15] (setting [21]) were 1.27 (inactive) and 1.55, respectively. The values for the cell count in [15] (setting [22]) and in assay [15] (setting [23]) were 5410 and 4270, respectively. Further, the results for the z-score in assay [10] (setting [18]), in assay [10] (setting [19]) and in assay [13] were -2.11 (inactive), -0.779 and -0.8 (inactive), respectively. Moreover, the remaining NAD in assay [11] is 10 nM (inactive). The luciferase signal in assay [12] is 28 AU (inactive).

The values above are taken from PubChem BioAssay.
